Wnt bcat act: Wnt/beta-catenin pathway activators, primary screen, cell-based, plate reader, single point. Wnt/beta-catenin reporter cell assay, activator. activation, % at 9.35 µM. 300,000 tested, 1.2% active; in the data active means activation above about 30%, passing the limit was not always enough;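 further: 0% = neutral control wells and 100% = positive control wells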
LMP1 NFkB inh: EBV LMP1-driven NF-kappaB luciferase reporter inhibitors, primary screen, cell-based, luminescence, single point; LMP1-induced NF-kappaB luciferase reporter cells; inhibition, % at 12.5 µM; 350,000 tested, 0.69% active; in the data active means inhibition above about 41%;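 further: 0% = neutral control wells and 100% = reference inhibitor control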
esBAF inh: Bmi1 luciferase reporter increase in mESCs, primary screen, esBAF inhibitor project, mouse ES cells, Bmi1 luciferase knock-in, single point; 24 h; 100% = twice the neutral-well signal; AID 602393, 2012; 350,000 tested, 2% active; reporter increase, % at 12.5 µM; in the data active means activation above about 40%;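 further: 0% = median of the plate's neutral control wells and 100% = double that signal; a rise in the Bmi1 reporter signal indicates esBAF inhibition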
MITF TRPM1 inh: inhibitors of MITF-dependent TRPM1 promoter reporter, primary screen, cell-based, SK-MEL-5, single point, luciferase | 330,000 tested, 0.83% active | inhibition, % at 12.5 µM | SK-MEL-5 TRPM1 promoter luciferase, 24 h;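 active means mean inhibition across replicates of 60% or more, whatever share of single replicates reaches that level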
Statin myotox sup: suppressors of statin myotoxicity in C2C12 myotubes, primary screen, cell-based, single point, plate reader; C2C12 myotubes + simvastatin, ATP luminescence, 48 h; scaled: DMSO 0, geranylgeraniol control 100; rescue of ATP level, % at 7.49 µM; 330,000 tested, 0.78% active; AID 602340, 2012;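 active means mean ATP rescue above about 67%, or every replicate alone reaching that limit, limit read from the data, passing the limit was not always enough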;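 further: myotubes were challenged with 10 µM simvastatin during compound exposure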
MITF TRPM1 HTS: activators of MITF-driven TRPM1 promoter reporter, primary screen, cell-based, SK-MEL-5, luciferase, single point; activation, % at 12.5 µM; AID 588334, 2011; 300,000 tested, 0.75% active; SK-MEL-5 TRPM1-promoter luciferase, 24 h; % of positive control, neutral wells = 0;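 active means mean activation of at least 80% with every replicate also reaching 80%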;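 further: 0% = neutral control wells and 100% = parthenolide positive control wells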
An asterisk follows results filed as active. Rows were chosen to be rich in hits. Some 4% of all compounds tested hit in one or more screens of this group.

For CC(=O)Oc1ccc(-c2csc(Nc3cccc(C)n3)n2)cc1 the results were Wnt bcat act 15, LMP1 NFkB inh -60, esBAF inh 65*, MITF TRPM1 inh -52 and Statin myotox sup -15.
Screening O=C(Nc1nccs1)c1ccc(COc2ccc(F)cc2)o1 returned Wnt bcat act 24, LMP1 NFkB inh -32, esBAF inh 60*, MITF TRPM1 inh -45, Statin myotox sup 31 and MITF TRPM1 HTS 50.
For COc1ccc(OCCN2C(=O)c3cccc(N)c3C2=O)cc1 the results were Wnt bcat act 2, LMP1 NFkB inh -21, esBAF inh 38, MITF TRPM1 inh -85, Statin myotox sup 12 and MITF TRPM1 HTS 88*.
C#CCOCCOCCOCCNc1nc(N2CCN(C(=O)CCCCCCCCCCNC(=O)[C@H]([C@@H](C)CC)n3cc(CCCCCN)nn3)CC2)nc(N2CCN(C(=O)CCCCCCCCCCNC(=O)[C@@H]([C@H](C)O)n3cc(C)nn3)CC2)n1 was read as LMP1 NFkB inh -8, esBAF inh -2, MITF TRPM1 inh 99*, Statin myotox sup -81 and MITF TRPM1 HTS -98.
For Cc1oc(-c2cccs2)nc1CN1CCC(C(=O)N2CCCC2)CC1 the results were Wnt bcat act 1, LMP1 NFkB inh -4, MITF TRPM1 inh 9 and MITF TRPM1 HTS -7.
For O=C(Nc1ccc(N2CCCCC2)cc1)c1cccnc1 the results were LMP1 NFkB inh -12, esBAF inh 62*, MITF TRPM1 inh -38, Statin myotox sup -31 and MITF TRPM1 HTS 36.
`COc1ccc(C(=O)NCC(=O)N=Nc2c(O)n(Cc3ccccc3)c3ccccc23)cc1OC` gave Wnt bcat act 2, LMP1 NFkB inh -1, MITF TRPM1 inh 9 and MITF TRPM1 HTS -7.
CCOC(=O)c1c(C)[nH]c(C(=O)OCc2ccccc2)c1C was read as Wnt bcat act 43*, LMP1 NFkB inh -54, esBAF inh 76*, MITF TRPM1 inh -98, Statin myotox sup 7 and MITF TRPM1 HTS 92*.
O=S(=O)(c1ccc(Br)cc1Cl)N1CCN(CCO)CC1 was read as Wnt bcat act -1, LMP1 NFkB inh -8, esBAF inh -5, MITF TRPM1 inh 3, Statin myotox sup 12 and MITF TRPM1 HTS -3.
CC(=O)c1sc(NC(=O)c2ccc(Cl)cc2)nc1C was read as Wnt bcat act -2, LMP1 NFkB inh -5, esBAF inh 51*, MITF TRPM1 inh -89, Statin myotox sup -7 and MITF TRPM1 HTS 89*.
Screening COC(=O)C[C@@H]1CC[C@H]2[C@@H](COc3ccc(NC(=O)c4ccc(F)c(F)c4)cc3C(=O)N2C)O1 returned esBAF inh -2 and Statin myotox sup 6.
For CC(=O)Nc1ncc(N=Nc2cccc(C(F)(F)F)c2)s1 the results were Wnt bcat act 5, LMP1 NFkB inh -11, esBAF inh 26, MITF TRPM1 inh -24, Statin myotox sup -8 and MITF TRPM1 HTS 30.
CC(C)CC(=O)NC(=S)Nc1ccc(Cl)cn1 was read as Wnt bcat act 8, LMP1 NFkB inh -14, esBAF inh 49*, MITF TRPM1 inh -63, Statin myotox sup -3 and MITF TRPM1 HTS 69.
For CCOC(=O)c1sc2nc(C)nc(NCc3ccccc3)c2c1C the results were Wnt bcat act 0, LMP1 NFkB inh 52*, esBAF inh 0, MITF TRPM1 inh -26, Statin myotox sup -20 and MITF TRPM1 HTS 20.
`O=C(CC1CC2CCC1C2)NC1CCCCCCC1` (configuration not stated) gave Wnt bcat act 12, LMP1 NFkB inh -15, esBAF inh 60*, MITF TRPM1 inh -27, Statin myotox sup -5 and MITF TRPM1 HTS 29.
`O=C(CCOc1ccccc1)Nc1ccccc1[N+](=O)[O-]` gave Wnt bcat act 2, LMP1 NFkB inh 10, MITF TRPM1 inh -3 and MITF TRPM1 HTS 7.
For CC(C)(C)N1C(=O)[C@H]2[C@@H](c3ccc(Br)cc3)N3C(=O)N(c4cccc(F)c4)C(=O)[C@@]3(C)[C@H]2C1=O the results were Wnt bcat act -1, LMP1 NFkB inh -4, esBAF inh 0, MITF TRPM1 inh -1, Statin myotox sup -2 and MITF TRPM1 HTS -2.
O=C(Nc1ccc([N+](=O)[O-])cc1Cl)c1cc(Cl)ccc1O was read as Wnt bcat act -22, LMP1 NFkB inh 80*, esBAF inh -71, MITF TRPM1 inh 74*, Statin myotox sup -84 and MITF TRPM1 HTS -74.
`CC=Cc1ccc2n(c1=O)C[C@H]1[C@H](CO)[C@@H](C(=O)NCc3ccncc3)N(C(=O)NC3CCCC3)[C@@H]21` (mixture of isomers) gave esBAF inh 0 and Statin myotox sup 8.
Screening COCC(C)n1c(C)cc(C(=O)COC(=O)CNC(=O)c2ccccc2)c1C (configuration not stated) returned Wnt bcat act -2, LMP1 NFkB inh 2, esBAF inh -3, MITF TRPM1 inh -10, Statin myotox sup 6 and MITF TRPM1 HTS 8.
`S=c1[nH]nc(-c2ccccc2Cl)n1/N=C/C=C/c1ccco1` gave Wnt bcat act -1.
`Cc1cc(C)c(NC(=O)COC(=O)C23CC4CC(CC(O)(C4)C2)C3)c(Cl)c1` gave Wnt bcat act 4, LMP1 NFkB inh 3, esBAF inh 4, MITF TRPM1 inh 1, Statin myotox sup -7 and MITF TRPM1 HTS 0.
Cc1cccc(-c2nnc3sc(-c4ccccc4)nn23)c1 was read as Wnt bcat act -14, LMP1 NFkB inh -3, esBAF inh 42*, MITF TRPM1 inh -81, Statin myotox sup 5 and MITF TRPM1 HTS inconclusive.
`COC(=O)c1cccc(CN2C(=O)C(C)Sc3cc(Cl)ccc32)c1` (configuration not stated) gave Wnt bcat act -2, esBAF inh 45* and Statin myotox sup 26.
Screening C(=N\Nc1nc(Nc2ccccc2)nc(N2CCOCC2)n1)/c1c[nH]c2ccccc12 returned Wnt bcat act -1.
For CS(=O)(=O)N1CCc2cc(C(=O)N3CCCCC3)ccc21 the results were Wnt bcat act -1, LMP1 NFkB inh -25, esBAF inh -1, MITF TRPM1 inh 11, Statin myotox sup 4 and MITF TRPM1 HTS -10.
For O=C(c1cc(-c2ccco2)on1)N1CCN(C(c2ccccc2)c2ccccc2)CC1 the results were Wnt bcat act -5, LMP1 NFkB inh 4, esBAF inh -3, MITF TRPM1 inh 75*, Statin myotox sup 30 and MITF TRPM1 HTS -74.
COC(=O)c1cccc(NC(=S)Nc2cccc(Cl)c2C)c1 was read as Wnt bcat act 0, LMP1 NFkB inh 3, MITF TRPM1 inh -3 and MITF TRPM1 HTS 0.

Screening results as filed in PubChem BioAssay.
